The values below come from PubChem BioAssay (NCI).

About 83,000 compounds went through this panel and 20% of them were active in at least one assay; those are over-represented in the sample as a whole.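 Percent growth is the endpoint: 0 to 100 indicates growth inhibition (40 means 60% inhibition), 0 means no net growth, and negative values indicate cell death.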 Unmarked numbers belong to inactive results. Active and inactive are the calls of the source. The calls were made as follows: active = growth percent below 10; inactive = the rest.

Some test systems named below: SR leukemia; RPMI-8226 leukemia; OVCAR-8 ovarian; OVCAR-5 ovarian; OVCAR-4 ovarian; SK-OV-3 ovarian; IGROV1 ovarian; OVCAR-3 ovarian; HS 578T breast; NCI/ADR-RES ovarian.
Assay in all cases: NCI-60 one-dose screen, 48 h (100 = growth as untreated, 0 = no growth, -100 = all killed)
What all share (details): 10 µM unless noted

For the compound `COc1cc(C(=O)CCCl)ccc1O`, the growth in the experiment with SR leukemia is 96.9%; in the experiment with RPMI-8226 leukemia, 92%; in the experiment on OVCAR-8 ovarian it was 102%; in the experiment on OVCAR-5 ovarian, 92.7%; in the experiment with OVCAR-4 ovarian, 98.8%; in the experiment with SK-OV-3 ovarian it was 111%. Further, the growth in the experiment with IGROV1 ovarian was 104%; in the experiment with OVCAR-3 ovarian, 102%; in the experiment on HS 578T breast, 101%; in the experiment with NCI/ADR-RES ovarian, 94.6%.

Regarding `COc1c(NC[C@H]2OC(O)[C@H](O)[C@@H](O)[C@@H]2O)c(=O)c1=O` (stereo not given in full), the growth in the experiment with SR leukemia was 119%; in the experiment with RPMI-8226 leukemia, 101%; in the experiment with OVCAR-8 ovarian it was 101%; in the experiment with OVCAR-5 ovarian, 103%; with OVCAR-4 ovarian it was 84.4%; with SK-OV-3 ovarian, 106%. Also, the growth with IGROV1 ovarian is 120%; in the experiment with OVCAR-3 ovarian it was 113%; in the experiment with HS 578T breast, 101%; in the experiment with NCI/ADR-RES ovarian, 101%.

As for `COc1ccc(-c2nc3sccn3c2-c2ccnc(NCCCNS(=O)(=O)c3ccc(C)cc3)n2)cc1`, the growth in the experiment on SR leukemia was 33.1%; in the experiment with RPMI-8226 leukemia, 23.2%; in the experiment on OVCAR-8 ovarian it was 25%; in the experiment with OVCAR-5 ovarian, 93.4%; in the experiment with OVCAR-4 ovarian, 42.9%; in the experiment with SK-OV-3 ovarian, 56.1%. In addition, the growth was 33.9% in the experiment with IGROV1 ovarian, 45.4% in the experiment with OVCAR-3 ovarian, 66.2% in the experiment on HS 578T breast and 20.8% with NCI/ADR-RES ovarian.

Consider `O=C(Nc1ccc(Cl)cc1)c1cc(-c2ccc(F)cc2)c2sc(=O)[nH]c2n1`, for which the growth in the experiment on SR leukemia was 16.6%; with RPMI-8226 leukemia it was 10.9%; with OVCAR-8 ovarian, 13%; in the experiment with OVCAR-5 ovarian, 72.2%; in the experiment on OVCAR-4 ovarian, -0.62% (active); with SK-OV-3 ovarian it was 0.427% (active). For the same compound, the growth is 29.3% in the experiment with IGROV1 ovarian, 14% in the experiment on OVCAR-3 ovarian, 29.4% with HS 578T breast and 3.43% (active) with NCI/ADR-RES ovarian.

Consider `COc1cc(-c2csc(NC(=O)c3cc(C(F)(F)F)cc(C(F)(F)F)c3)n2)cc(OC)c1OC`, for which the growth in the experiment with SR leukemia was 40.4%; in the experiment on RPMI-8226 leukemia, 14.1%; in the experiment on OVCAR-8 ovarian, 25.5%; in the experiment with OVCAR-5 ovarian, 60.1%; in the experiment with OVCAR-4 ovarian, 23.4%; with SK-OV-3 ovarian it was 35.4%. The growth in the experiment with IGROV1 ovarian was 46%; in the experiment on OVCAR-3 ovarian, 10.6%; in the experiment with HS 578T breast, 35.1%; with NCI/ADR-RES ovarian, 16.2%.

`COc1ccc(NC(=O)c2cc3ccccc3nc2Nc2cc(OC)c(OC)c(OC)c2)cc1`: the growth in the experiment on SR leukemia was 56.6%; in the experiment with RPMI-8226 leukemia it was 35.5%; with OVCAR-8 ovarian it was 41.9%; with OVCAR-5 ovarian, 92.4%; with OVCAR-4 ovarian, 58.1%; in the experiment on SK-OV-3 ovarian, 91.7%. The growth in the experiment on IGROV1 ovarian was 87%; in the experiment with OVCAR-3 ovarian it was 48%; in the experiment with HS 578T breast, 79%; in the experiment on NCI/ADR-RES ovarian, 43.2%.

`O=S=Nc1ccc([N+](=O)[O-])cc1`: the growth with SR leukemia was 90.3%; with RPMI-8226 leukemia, 102%; in the experiment with OVCAR-8 ovarian, 104%; in the experiment on OVCAR-5 ovarian, 87.2%; in the experiment with OVCAR-4 ovarian it was 101%; in the experiment on SK-OV-3 ovarian, 103%. For the same compound, the growth with IGROV1 ovarian was 103%; with OVCAR-3 ovarian it was 98.3%; in the experiment with HS 578T breast it was 95%; in the experiment on NCI/ADR-RES ovarian, 99.4%.

Turning to `CCOC(=O)CC/C(C)=N\Nc1ccc([N+](=O)[O-])cc1`, the growth in the experiment with SR leukemia was 39%; with RPMI-8226 leukemia, 59.8%; with OVCAR-8 ovarian it was 56.9%; with OVCAR-5 ovarian, 84.3%; in the experiment on OVCAR-4 ovarian, 77.2%; with SK-OV-3 ovarian, 57.8%. In addition, the growth in the experiment on IGROV1 ovarian was 71%; with OVCAR-3 ovarian, 86.1%; in the experiment with HS 578T breast it was 88.6%; in the experiment on NCI/ADR-RES ovarian it was 80.3%.

As to `O=C1N=C(c2c(-c3[nH]c(=O)c4ccc(Br)cc4c3O)c(O)c3ccccc3c2O)C(=O)c2cc(Br)ccc21`, the growth is 20.8% with SR leukemia; 6.4% (active) in the experiment with RPMI-8226 leukemia; -23.5% (active) in the experiment on OVCAR-8 ovarian; 10.4% in the experiment on OVCAR-5 ovarian; -59.7% (active) in the experiment with OVCAR-4 ovarian; -32.6% (active) with SK-OV-3 ovarian. Also, the growth is -55.9% (active) with IGROV1 ovarian, -81.5% (active) in the experiment with OVCAR-3 ovarian, -21.9% (active) in the experiment on HS 578T breast and -28.9% (active) with NCI/ADR-RES ovarian.

Take `CCC(=O)Oc1cc(/C=C/C(=O)O[C@H]2C[C@H]3CN4CCc5c([nH]c6cc(OC)ccc56)[C@@H]4C[C@@H]3[C@@H](C(=O)OC)[C@@H]2OC)ccc1OC`: the growth was 1.95% (active) in the experiment on SR leukemia; 39.9% in the experiment on RPMI-8226 leukemia; 86.8% in the experiment on OVCAR-8 ovarian; 87% in the experiment with OVCAR-5 ovarian; 56.9% in the experiment with OVCAR-4 ovarian; 86.5% in the experiment with SK-OV-3 ovarian. Besides, the growth in the experiment with IGROV1 ovarian was 88.5%; in the experiment on OVCAR-3 ovarian it was 73.1%; in the experiment on HS 578T breast, 56.5%; in the experiment with NCI/ADR-RES ovarian it was 87.1%.

Take `CCN1C(=O)N(CC)C2Nn3c(s/c(=C\c4cccc(F)c4)c3=O)=NC21` (stereo not given): the growth with SR leukemia is 36.2%; in the experiment with RPMI-8226 leukemia, 90.7%; in the experiment with OVCAR-8 ovarian, 77.4%; in the experiment with OVCAR-5 ovarian it was 86.8%; in the experiment with OVCAR-4 ovarian, 67.5%; in the experiment with SK-OV-3 ovarian, 102%. In addition, the growth in the experiment with IGROV1 ovarian is 84.8%; in the experiment with OVCAR-3 ovarian it was 43%; in the experiment with HS 578T breast, 75.5%; with NCI/ADR-RES ovarian, 30.6%.

As for `O=C1c2ccccc2C(=O)c2c1oc1oc3c(c(=O)c21)c(=O)n(-c1ccccc1)c1ccccc31`, the growth was 11.4% in the experiment with SR leukemia; 19.6% in the experiment on RPMI-8226 leukemia; 48.2% with OVCAR-8 ovarian; 88.7% in the experiment with OVCAR-5 ovarian; 18.8% in the experiment with OVCAR-4 ovarian; 67.3% with SK-OV-3 ovarian. The growth in the experiment with IGROV1 ovarian is 71.8%; in the experiment with OVCAR-3 ovarian, 2.15% (active); in the experiment with HS 578T breast, 90.5%; in the experiment on NCI/ADR-RES ovarian, 90.3%.

For `COc1cc(/C=C2\CCCC3=C2N=C2SC(C)=NN2C3c2cc(OC)c(OC)c(OC)c2)cc(OC)c1OC` (stereo not given), the growth in the experiment with SR leukemia is 4.78% (active); in the experiment on RPMI-8226 leukemia it was -25.6% (active); in the experiment on OVCAR-8 ovarian it was 4.84% (active); in the experiment with OVCAR-5 ovarian, 67.3%; in the experiment with OVCAR-4 ovarian it was 54.3%; in the experiment with SK-OV-3 ovarian it was 60.3%. For the same compound, the growth was 24.4% in the experiment on IGROV1 ovarian, 21.2% with OVCAR-3 ovarian, 25% in the experiment with HS 578T breast and 8.69% (active) with NCI/ADR-RES ovarian.
